Source: PubChem BioAssay
The list is not random: actives were taken first. Their share in the collection is about 11%.
JMJD2E inh: qHTS Assay for Inhibitors of Human Jumonji Domain Containing 2E (JMJD2E). Lysine-specific demethylase 4E (Homo sapiens), B2RXH2. JMJD2E catalytic domain, FDH-coupled NADH fluorescence (FDH is formaldehyde dehydrogenase). Potency, µM (top dose mostly 57.1 µM), actives largely listed as inhibitors. actives 1.6% (n = 230,000). AID 2147, 2009; further: nearly all actives have a fitted effect of over 50% in size
ALDH1A1 block: qHTS Assay for Inhibitors of Aldehyde Dehydrogenase 1 (ALDH1A1) | Aldehyde dehydrogenase 1A1 (Homo sapiens), P00352 | actives 7.3% (n = 220,000) | Potency, µM (titrated, usually from 75.3 µM), hits mostly inhibitors | Purified ALDH1A1, NADH fluorescence, propionaldehyde substrate
PNC assembly inh: High Content Assay for Compounds that inhibit the Assembly of the Perinucleolar Compartment | PC3M PTB-GFP, PNC prevalence imaging, 16 h; hits give low values | activity change (PNC), negative = inhibition, % at 10 µM | actives 3.1% (n = 140,000) | AID 2417, 2010;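 active means readout at or below -70, meaning at least 70% loss of cells showing the perinucleolar compartment, a nuclear body marking cancer cells; inconclusive means readout between -30 and a set limit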
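Compounds are pinned in duplicate onto adhered PC3M cells stably expressing GFP-tagged PTB and incubated 16 h at 37 C. Cells are then fixed, nuclei stained with Hoechst, and PNC-positive cells counted.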
HPGD inh: qHTS Assay for Inhibitors of HPGD (15-Hydroxyprostaglandin Dehydrogenase); purified HPGD, NADH fluorescence kinetic, PGE2 substrate; Potency, µM, most hits filed as inhibitors; actives 4.3% (n = 150,000); AID 894, 2007
Target sequence (P15428 whole entry, looked up): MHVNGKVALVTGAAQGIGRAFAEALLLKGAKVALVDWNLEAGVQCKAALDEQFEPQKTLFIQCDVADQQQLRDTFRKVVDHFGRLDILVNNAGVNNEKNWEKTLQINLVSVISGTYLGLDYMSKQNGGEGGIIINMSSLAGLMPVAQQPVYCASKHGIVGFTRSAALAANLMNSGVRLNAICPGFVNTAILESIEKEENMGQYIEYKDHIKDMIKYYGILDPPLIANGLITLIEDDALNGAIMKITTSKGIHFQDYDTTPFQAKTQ
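NADH formation kinetics: reaction with 30 uM PGE2 and 1 mM NAD+ (final), 20 nM enzyme, Tris-HCl pH 8 with Tween 20, after 15 min compound preincubation at room temperature. Fluorescence change, last versus first of five reads.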
Each line names hits and unclear results; the compound was inactive in the other large screens. Unless noted, the call rests on the fitted dose curve; in most records, active means well fitted inhibition curve with a large enough effect (not every such curve was filed as active); inconclusive means small, poorly fitted or top-dose-only effect, or another doubt; inactive means no such curve, though single readings can be large or run the other way.

Cc1cc(N/N=C/c2cccc(Cl)c2)nc(NCc2ccccc2)n1	none
CC1=C(C(=O)Nc2ccccn2)C(c2ccc(Cl)cc2Cl)NC(=S)N1 (stereo not given)	ALDH1A1 block 2.5µM (no result: PNC assembly inh, HPGD inh)
COc1ccc(OCCC(=O)OCC(=O)NCc2ccc(F)cc2)cc1	none (no result: PNC assembly inh, HPGD inh)
COc1ccccc1CNC(=O)C(NC(=O)c1ccccc1C)C(C)C (stereo not given)	none (no result: PNC assembly inh, HPGD inh)
CCCCN(C(=O)Cc1cccs1)c1nnc(-c2cccnc2)s1	JMJD2E inh inconclusive, ALDH1A1 block 18µM
COC(=O)[C@@]1(Cc2ccccc2)[C@H]2c3cc(C(=O)N(C)C)n(Cc4ccc(O)c(OC)c4)c3C[C@H]2CN1C(=O)c1ccccc1	none (no result: PNC assembly inh)
CC(=O)OCC1O[C@@H](O[C@@H]2C[C@H]3C(C)(C)[C@H](OC(C)=O)CC[C@]3(C)[C@H]3CC[C@]45C[C@]4(CC[C@H]5[C@@H](C)C[C@@H](O)[C@H](O)C(C)(C)O)[C@@]32C)[C@H](O)[C@@H](O)[C@@H]1O (stereo not given in full)	PNC assembly inh -115
N#Cc1ccccc1OCCOCCNC1CCCC1	JMJD2E inh inconclusive, PNC assembly inh inconclusive
CN(C)CCNCCN	none (no result: JMJD2E inh, PNC assembly inh)
COc1ccc(NC(=O)CCc2nc(-c3ccc(C)cc3)no2)c(OC)c1	ALDH1A1 block inconclusive, PNC assembly inh -103
Cc1ccc2nc(C(O)C(O)c3nc4ccc(C)cc4[nH]3)[nH]c2c1 (stereo not given)	ALDH1A1 block inconclusive, HPGD inh inconclusive
O=C(CCCN1C(=O)CCC1=O)Nc1ccc2c(c1)OCCO2	ALDH1A1 block inconclusive
CN1CCN(C(=O)c2ccc(C3SCC(=O)N3Cc3ccco3)cc2)CC1 (stereo not given)	ALDH1A1 block inconclusive, PNC assembly inh inconclusive, HPGD inh 13µM
C=CC[C@H](N)C(=O)O	none (no result: PNC assembly inh)
N#CC1=C(N)Oc2cc(N)ccc2C1c1cccnc1 (stereo not given)	none
Cc1ccc(-c2cc(C(=O)Nc3ccc(S(=O)(=O)Nc4ncccn4)cc3)[nH]n2)c(O)c1C	none (no result: ALDH1A1 block, PNC assembly inh, HPGD inh)
c1ccc(-c2nnc3sc(Cc4cccs4)nn23)cc1	none
O=C(CN1CCN(Cc2ccccc2Cl)CC1)N/N=C/c1cccs1	none (no result: ALDH1A1 block, PNC assembly inh, HPGD inh)
Oc1cc2c(cc1C(c1ccc(Cl)c(Cl)c1)N1CCCC1)OCO2 (stereo not given)	ALDH1A1 block 0.794µM (no result: PNC assembly inh, HPGD inh)
CCc1nc(Nc2ccccc2)c2oc3ccccc3c2n1	JMJD2E inh inconclusive, ALDH1A1 block inconclusive, HPGD inh inconclusive
CC(=C1C(=O)c2ccccc2C1=O)N1CCN(c2ccc(F)cc2)CC1	JMJD2E inh inconclusive, ALDH1A1 block 18µM (no result: PNC assembly inh, HPGD inh)
O=C(OC[C@@H]1O[C@@](O)(COC(=O)c2cccnc2)[C@H](OC(=O)c2cccnc2)[C@H]1OC(=O)c1cccnc1)c1cccnc1	none (no result: JMJD2E inh, PNC assembly inh)
CCN1CCN(c2c(/C=C3\SC(=S)N(Cc4ccco4)C3=O)c(C)c(C#N)c(=O)n2C)CC1	JMJD2E inh 13µM (no result: ALDH1A1 block, PNC assembly inh, HPGD inh)
O=C(O)CCCNC(=O)CCCn1nnc2ccccc2c1=O	none (no result: ALDH1A1 block, PNC assembly inh, HPGD inh)
COc1ccc(N2C(=O)C3C4C=CC(C4)C3C2=O)c(OC)c1 (stereo not given)	none
COc1ccc(C(c2nnnn2C2CCCCC2)N2CCN(c3ccc(OC)cc3)CC2)cc1 (stereo not given)	none
CN1/C(=C\C(=O)c2ccccc2Cl)c2ccccc2CC1(C)C	PNC assembly inh inconclusive, HPGD inh 17.8µM
CCC(C)n1c(-c2cccc(S(=O)(=O)N(CC)CC)c2)n[nH]c1=S (stereo not given)	JMJD2E inh inconclusive, ALDH1A1 block 12.6µM (no result: PNC assembly inh, HPGD inh)
CCOC(=O)C1C(=O)CC(=O)CC1CC(C)SCC (stereo not given)	ALDH1A1 block 13µM
COc1ccccc1C(=O)NCc1ccccc1	PNC assembly inh -114, HPGD inh 11µM
O=C(Nc1cc([N+](=O)[O-])ccc1Cl)c1ccc2c(c1)OCO2	none (no result: PNC assembly inh, HPGD inh)
COC(OC)c1nc(SCC(=O)Nc2cccc(Cl)c2)ncc1C(=O)O	ALDH1A1 block 28µM (no result: PNC assembly inh, HPGD inh)
Cc1ccc(-c2cnc(SCC(=O)N3CCCc4ccccc43)n2C)cc1	ALDH1A1 block inconclusive
Cc1nc(C)c(-c2csc(NCc3ccccc3)n2)s1	ALDH1A1 block inconclusive, HPGD inh inconclusive
O=C1N=C(N2CCN(c3ccccc3)CC2)S/C1=C/c1cccs1	ALDH1A1 block inconclusive, HPGD inh 15.8µM
CS(=O)(=O)N(CC(N)=O)Cc1ccc(Cl)cc1	none
CCOc1ccc(OCc2ccc(C(=O)N3CCOCC3)cc2)cc1	ALDH1A1 block 3.55µM, HPGD inh 15.8µM
COc1ccc(/C(N)=N/OC(=O)C2CCC(=O)N2S(=O)(=O)c2ccc(C)cc2)cc1 (stereo not given)	PNC assembly inh -89
